# PubChem BioAssay AID2283227 (EPA ToxCast)
# Inconclusive results are not listed. Active and inactive are the calls of the source. Rule for the calls: active = hit-call score of the fitted dose curve at least 0.9, where 1 is the maximum; inconclusive = response in the unintended direction; inactive = score below 0.9.
# System: pig Methylenetetrahydrofolate Reductase (MTHFR), gene 397180
# Experiment: NVS_ENZ_pMTHFR: NovaScreen (NVS) Enzymatic Assay for pig Methylenetetrahydrofolate Reductase (MTHFR)
# Procedure: NVS_ENZ_pMTHFR is a biochemical, single-readout assay that uses extracted gene-proteins from Porcine kidney in a tissue-based cell-free assay. Measurements were taken 1 hour after chemical dosing in a 96-well plate.NVS_ENZ_pMTHFR is one of one assay component(s) measured or calculated from the NVS_ENZ_pMTHFR assay. It is designed to make measurements of enzyme activity, a form of enzyme reporter, as detected with scintillation counting signals by Lysate-based radiodetection technology.Data from the assay component NVS_ENZ_pMTHFR was analyzed into 1 assay endpoint. This assay endpoint, NVS_ENZ_pMTHFR, was analyzed in the positive analysis fitting direction relative to DMSO as the negative control and baseline of activity. Using a type of enzyme reporter, loss-of-signal activity can be used to understand changes in the enzymatic activity as they relate to the gene MTHFR. Furthermore, this assay endpoint can be referred to as a primary readout, because this […] where this one serves a enzymatic activity function. To generalize the intended target to other relatable targets, this assay endpoint is annotated to the oxidoreductase intended target family, where the subfamily is methylenetetrahydrofolate reductase.
# Binding assays used specific radioligands (tritiated, iodinated) with non-radioactive competitive displacement ligands in agonist or antagonist protocols (as indicated) and various reference compounds and inhibitors to titrate specific binding to receptors and transporters. Most enzyme assays (CYPs, kinases, phosphatases, proteases, HDACs) used recombinant protein and specific substrates (fluorescence mostly, some colorimetric and radioactive) and inhibitors, followed by a biochemical separation of substrate and product. All assays for the biochemical HTS were initially run in duplicate at a single concentration (10 uM for CYP450 assays and 25 uM for all others). Assay-chemical combinations meeting a pre-defined threshold (e.g., 30% inhibition and other criteria defined below) were then run in singleton concentration-response format with maximum concentration of 20 uM for CYPs and 50 uM for all others. Each assay was run with positive and negative controls, and concurrent controls on every plate. The follow-up (secondary) screen tested active chemical-pairs in concentration series, as well as a few additional assays not tested in the primary screen, some selected negative inactives, and several cases re-run in the concentration series for confirmatory purposes.
Compound,outcome,AC50
COc1nc(C)nc(NC(=O)NS(=O)(=O)c2ccccc2Cl)n1,inactive,–
COC(=O)c1c(C(F)F)nc(C(F)(F)F)c(C2=NCCS2)c1CC(C)C,–,6.46 µM (active)
CC(=NC#N)N(C)Cc1ccc(Cl)nc1,inactive,–
CC(C)(C)C(=O)C(Oc1ccc(Cl)cc1)n1cncn1 (stereo unspecified),inactive,–
CC(C)Oc1cc(-n2nc(C(C)(C)C)oc2=O)c(Cl)cc1Cl,inactive,–
N#Cc1c[nH]cc1-c1cccc2c1OC(F)(F)O2,inactive,–
COP(=O)(OC)OC=C(Cl)Cl,inactive,–
CN(C)c1nc(=O)n(C2CCCCC2)c(=O)n1C,inactive,–
CCCCOC(=O)c1ccccc1C(=O)O,inactive,–
CCCCOCN(C(=O)CCl)c1c(CC)cccc1CC,inactive,–
CCc1cccc(CC)c1N(COC)C(=O)CCl,inactive,–
